The results in this text go back to PubChem BioAssay (NCATS).

A short description of assay [1]: Cell Viability - N2a (AID 540).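 Further: plate controls were DMSO alone for no effect and tamoxifen control for full effect; nearly all actives have a fitted effect of over 45% in size.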 Particulars: N2a mouse neuroblastoma cell viability; at 92.2 µM (top of the series). The procedure, abridged: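 Luminescent ATP signal (CellTiter-Glo, 20 min at room temperature) served as the viability read-out after N2a cells were treated with compounds for 40 hours at 37 °C. Concentration-response data were fitted to the Hill equation for AC50.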

Assay [2] in a line: Cell Viability - NIH 3T3 (AID 541).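 Further: plate controls were DMSO alone for no effect and tamoxifen positive control for full effect; nearly all actives have a fitted effect of over 25% in size.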 Particulars: NIH 3T3 cell viability, qHTS; series mostly up to 92.2 µM. The procedure, abridged:
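Luminescent ATP signal (CellTiter-Glo) served as the viability read-out after NIH 3T3 cells were exposed to compounds over a concentration range for 40 hr at 37 °C. Hill-equation modelling of concentration-response data gave AC50.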

Assay [3] in a line: Cell Viability - H-4-II-E (AID 543). Further: on the % scale 0 is the no-effect control and ±100 the full control effect; nearly all actives have a fitted effect of over 35% in size. Particulars: H-4-II-E rat hepatoma viability; series mostly up to 92.2 µM. The procedure, abridged:
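Luminescent ATP signal (CellTiter-Glo) served as the viability read-out, with cytotoxicity seen as a concentration-dependent ATP drop. Cells were treated for 40 hours in complete medium. AC50 values derive from Hill-equation modelling.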

Assay [4] is described as follows: Cell Viability - SH-SY5Y (AID 544). Further: nearly all actives have a fitted effect of over 55% in size. Particulars: SH-SY5Y neuroblastoma cell viability; at 92.2 µM (top of the series). The procedure, abridged:
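Luminescent ATP read-out (CellTiter-Glo) measures loss of viable SH-SY5Y neuroblastoma cells after 40 hr compound exposure at 37 °C. AC50 values derive from standard Hill modelling of qHTS concentration-response data.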

Assay [5] in a line: Cell Viability - Renal Proximal Tubule (AID 545). Further: nearly all actives have a fitted effect of over 40% in size. As to conditions: renal proximal tubule cells viability, primary cells of rat origin; series mostly up to 91.7 µM. The procedure, abridged: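 Rat kidney proximal tubule cells, freshly isolated; 1000 cells/well, 5 hr settle, compound 40 hr 37 °C. CellTiter-Glo 20 min RT, luminescence read. AC50 by standard Hill fit.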
A short description of assay [6]: Cell Viability - Mesenchymal (AID 546).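 Further: cells exposed to compound for 40 hours before reading.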 As to conditions: mesenchymal cells viability, qHTS; at 91.7 µM (top of the series). The procedure, abridged: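 Human kidney mesenchymal cells from normal renal glomeruli, 1000 cells/well, rested 5 hr at 37 °C, then treated 40 hr at 37 °C in complete medium. Cellular ATP read by CellTiter-Glo luminescence; AC50 from Hill-equation fits.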
A general note: qHTS replaces the single test concentration by a dilution series.

Assay [7] is described as follows: Cellular Toxicity (caspase-3) HepG2 (AID 654).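 Further: cells exposed to compound for 16 hours before reading; 0% = DMSO alone and 100% = caspase signal from 100 µM tamoxifen.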 As to conditions: HepG2 caspase-3 activation, luminescence, 0% = DMSO only, 100% = tamoxifen; series mostly up to 92.2 µM. The procedure, abridged:
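Cells plated 5 hr at 37 °C, compound added, incubated 16 hr at 37 °C. Caspase-Glo 3/7 reagent followed, 20 min at room temperature, then luminescence read. Activation scored as signal increase; AC50 from Hill fit.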

A short description of assay [8]: Cellular Toxicity (caspase-3) Jurkat (AID 655).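 Further: cells exposed to compound for 16 h at 37 °C before reading.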 Further: potency means the concentration at half of the fitted maximal effect. Particulars: Jurkat caspase-3 activation, luminescence; caspase-3 activation: at 92.2 µM (top of the series), DMSO = 0%, tamoxifen = 100%. The procedure, abridged: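 Luminescent caspase-3/7 readout (aminoluciferin substrate cleavage) in human T-cell leukemia Jurkat cells after 16 hr compound exposure. Concentration-response normalized to DMSO and 100 uM tamoxifen; AC50 by standard Hill equation.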

Assay [9] can be described thus: Cellular Toxicity (caspase-3) HUV-EC-C (AID 656). As to conditions: HUV-EC-C cells, caspase-3 activation (apoptosis), vehicle = 0, 100 µM tamoxifen = 100%; series mostly up to 92.2 µM. The procedure, abridged:
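Luminescent caspase-3/7 activation (aminoluciferin substrate cleavage) in HUV-EC-C cells after 16 hr compound exposure, 37°C. Signal normalized to DMSO basal and 100 uM tamoxifen as 100%; AC50 from concentration-response fitted with the Hill equation.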

Assay [10] can be described thus: Cellular Toxicity (caspase-3) SHSY5Y (AID 657). As to conditions: SH-SY5Y caspase-3 activation, DMSO zero, 10 µM staurosporine = 100%; series mostly up to 91.7 µM. The procedure, abridged: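 Luminescent caspase-3/7 readout (aminoluciferin release) in SH-SY5Y cells after 16 h compound exposure in complete medium. Activity scaled between DMSO basal and 10 uM staurosporine as 100%; concentration-response fitted to Hill equation for AC50.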

A short description of assay [11]: Cellular Toxicity (caspase-3) BJ (AID 658). As to conditions: BJ fibroblasts, luminescence, normalized: DMSO 0%, staurosporine 100%; series mostly up to 91.7 µM. The procedure, abridged: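 BJ human foreskin fibroblasts, 1000 cells/well, treated 16 hours at 37 °C in complete medium; caspase 3/7 activity by Caspase-Glo luminescence after 1 hr at room temperature. Normalized to DMSO and 10 uM staurosporine; AC50 from Hill fits.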

Assay [12] is described as follows: Cellular Toxicity (caspase-3) MRC-5 (AID 659). Particulars: MRC-5 cells, luminescence, normalized: DMSO 0%, 10 µM staurosporine 100%; series mostly up to 91.7 µM. The procedure, abridged:
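MRC-5 human normal lung fibroblasts, 1500 cells/well, treated 16 h at 37 °C in complete medium. Caspase 3/7 measured by Caspase-Glo luminescence after 1 h at room temperature. Normalized to DMSO and 10 uM staurosporine; AC50 from Hill fit.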

Assay [13] can be described thus: Cellular Toxicity (caspase-3) Mesangial (AID 660).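 Further: combined caspase 3 and 7 activity read by Caspase-Glo luminescence.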 As to conditions: mesangial cells, normalized: DMSO 0%, 100 µM tamoxifen 100%; series mostly up to 91.7 µM. The procedure, abridged:
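Mesangial cells, 1000/well, 5 h settle at 37 °C; compound 16 h, 37 °C; Caspase-Glo 3/7 reagent 20 min RT; luminescence. Norm.: DMSO = 0%, tamoxifen 100 uM = 100%. AC50, Hill fit.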

Assay [14] in a line: Cellular Toxicity (caspase-3) SK-N-SH (AID 661). As to conditions: SK-N-SH caspase-3 activation, qHTS, DMSO as zero, staurosporine as full; series mostly up to 91.7 µM. The procedure, abridged:
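Human neuroblastoma SK-N-SH, 1500 cells/well, 5 hr pre-incubation, then compound 16 hr, 37 °C. Caspase-Glo 3/7 reagent, 1 hr RT, luminescence. Norm. to DMSO/10 uM staurosporine; Hill-fit AC50.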

Assay [15] in a line: Cellular Toxicity (caspase-3) H-4-II-E (AID 663).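 Further: cells exposed to compound for 16 hr before readout.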 As to conditions: H-4-II-E rat hepatoma, scaled: DMSO 0%, 100 µM tamoxifen 100%; series mostly up to 92.2 µM. The procedure, abridged:
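Rat hepatoma H-4-II-E cells (1500/well) plated 5 hr, then exposed to compound titrations for 16 hr at 37 °C. Caspase-Glo 3/7 luminescence read after 20 min at RT; data normalized to DMSO and 100 uM tamoxifen, AC50 from Hill fits.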

Assay [16] is described as follows: Cellular Toxicity (caspase-3) Hek293 (AID 664).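 Further: cells exposed to compound for 16 h at 37 °C before readout.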 Particulars: HEK293 caspase-3 activation, DMSO = 0%, 100 µM tamoxifen = 100%; series mostly up to 92.2 µM. The procedure, abridged: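 Cells plated, 5 hr at 37 °C; compounds added; 16 hr at 37 °C; Caspase-Glo 3/7 reagent, 20 min RT; luminescence read. Activation expressed relative to DMSO and 100 uM tamoxifen, AC50 by Hill model.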

The nature of assay [17]: Cellular Toxicity (caspase-3) N2a (AID 665).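 Further: compound exposure lasted 16 h at 37 °C before readout.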 As to conditions: N2a cells, luminescence, normalized: DMSO 0%, 10 µM staurosporine 100%; series mostly up to 92.2 µM. The procedure, abridged: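 N2a cells, 1500/well, 5 h settle at 37 °C; cpd 16 h, 37 °C; Caspase-Glo 3/7, 1 h RT; luminescence. Norm: DMSO = 0, 10 uM staurosporine = 100%. AC50, Hill fit.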
The target in assay [18] is Glucocorticoid receptor (Homo sapiens) (UniProt P04150). The experiment in a line: GR-GFP Redistribution (AID 450;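 active means compounds whose dose series gives a full or clear partial fitted curve of increased nuclear translocation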; further: potency means the concentration at half of the fitted maximal effect). Particulars: U2OS GR-GFP nuclear translocation, laser cytometry, 2 h.
Assay [19] has the same target. The assay is described as follows: GR-EFC Redistribution (AID 451; calls by dose curve; further: potency means the concentration at half of the fitted maximal effect). Particulars: CHO-K1 GR-EFC translocation, beta-gal luminescence, 2 h. The procedure, abridged: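 CHO-K1 cells expressing nuclear EA and GR-ED fragments of b-gal; compounds titrated up to 46 uM final, 2 h at 37 C. GR nuclear translocation read as complemented b-gal luminescence after 1 h RT detection.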

The target in assay [20] is 3',5'-cyclic-AMP phosphodiesterase 4B (Homo sapiens) (UniProt Q07343). The assay is described as follows: qHTS Assay for Inhibitors of PDE-IV (AID 607; active means well fitted activation curve with a large enough effect in the main read-out, with a control signal flat, not every such curve was filed as active; further: % of control where 0% means no effect). As to conditions: HEK293 ACTOne CNG channel cells, membrane potential fluorescence; series mostly up to 22.9 µM. The procedure, abridged:
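ACTOne HEK293 cells carry a modified cAMP-gated CNG channel and express endogenous PDE4; plated 1000 cells/well, compounds up to 22.9 uM final. Membrane-potential dye fluorescence (ex 535/em 590) was read; parental cells received 10 uM forskolin + 100 uM RO 20-1724.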

SMILES strings stand for the structures. “And” between values parts separate entries of the source, which are not always exact repeats. Identical values can stand only once. Values without a mark were called inactive. Results filed as inconclusive are left out. The source made the active and inactive calls. Unless noted, the call rests on the fitted dose curve; in most records, active means well fitted curve in the direction sought with a large enough effect; inconclusive means small, poorly fitted or top-dose-only effect, or another doubt; inactive means no such curve, though single readings can be large; an effect the other way counts as inactive or inconclusive. Peptide text beside a SMILES is read from it.

Glucocorticoid receptor (Homo sapiens), sequence (P04150 whole entry, looked up, the tested form may be a part): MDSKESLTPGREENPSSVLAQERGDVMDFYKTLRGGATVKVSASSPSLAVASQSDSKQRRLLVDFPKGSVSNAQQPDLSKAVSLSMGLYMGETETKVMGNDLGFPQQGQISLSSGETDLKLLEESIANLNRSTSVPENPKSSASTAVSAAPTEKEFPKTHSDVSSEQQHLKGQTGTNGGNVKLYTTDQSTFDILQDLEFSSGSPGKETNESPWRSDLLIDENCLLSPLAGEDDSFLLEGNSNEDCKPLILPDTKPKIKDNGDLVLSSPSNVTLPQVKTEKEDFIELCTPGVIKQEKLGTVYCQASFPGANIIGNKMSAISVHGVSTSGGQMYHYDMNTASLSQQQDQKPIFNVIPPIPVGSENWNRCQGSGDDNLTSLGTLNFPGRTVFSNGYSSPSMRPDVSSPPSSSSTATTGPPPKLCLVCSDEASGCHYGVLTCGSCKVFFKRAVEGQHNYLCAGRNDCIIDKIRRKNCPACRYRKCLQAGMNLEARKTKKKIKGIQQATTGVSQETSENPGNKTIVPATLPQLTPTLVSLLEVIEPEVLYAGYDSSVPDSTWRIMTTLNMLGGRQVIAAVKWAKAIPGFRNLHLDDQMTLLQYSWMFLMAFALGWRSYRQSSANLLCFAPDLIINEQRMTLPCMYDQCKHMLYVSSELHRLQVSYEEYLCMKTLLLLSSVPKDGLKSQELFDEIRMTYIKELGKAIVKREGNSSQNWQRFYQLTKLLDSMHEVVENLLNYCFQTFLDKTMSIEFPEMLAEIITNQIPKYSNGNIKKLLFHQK
3',5'-cyclic-AMP phosphodiesterase 4B (Homo sapiens), sequence (Q07343 whole entry, looked up): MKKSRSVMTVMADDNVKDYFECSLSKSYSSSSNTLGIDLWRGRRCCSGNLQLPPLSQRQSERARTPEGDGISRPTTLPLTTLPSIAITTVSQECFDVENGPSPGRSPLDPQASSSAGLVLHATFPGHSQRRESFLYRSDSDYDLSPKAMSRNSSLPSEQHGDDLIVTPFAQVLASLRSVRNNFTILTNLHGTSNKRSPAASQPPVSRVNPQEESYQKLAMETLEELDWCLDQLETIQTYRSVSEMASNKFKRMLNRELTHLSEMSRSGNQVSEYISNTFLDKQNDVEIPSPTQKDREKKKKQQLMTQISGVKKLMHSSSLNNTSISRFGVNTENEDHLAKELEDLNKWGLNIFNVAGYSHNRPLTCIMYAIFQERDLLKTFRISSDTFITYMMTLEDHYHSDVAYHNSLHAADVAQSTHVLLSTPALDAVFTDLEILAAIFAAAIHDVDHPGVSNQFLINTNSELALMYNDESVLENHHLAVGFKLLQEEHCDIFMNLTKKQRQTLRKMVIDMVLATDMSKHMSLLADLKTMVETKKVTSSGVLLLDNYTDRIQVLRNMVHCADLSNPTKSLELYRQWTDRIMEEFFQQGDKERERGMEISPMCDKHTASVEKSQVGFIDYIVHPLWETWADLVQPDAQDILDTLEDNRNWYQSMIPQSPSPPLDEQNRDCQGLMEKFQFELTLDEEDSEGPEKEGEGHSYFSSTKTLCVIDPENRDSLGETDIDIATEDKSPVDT

Turning to `CCCCC/C=C\C/C=C\CCCCCCCC(=O)O`, the activity change, negative = cytotoxicity in [1] was -28.9%; in [6], 8.92%. The compound was called inactive in [2], in [5], in assay [7], in [9], in assay [10] and in [11]. The call in assay [12], in assay [13], in [14], in assay [15], in assay [16] and in assay [17] was inactive. Besides, in assay [3], the Potency entry is “inactive”. The viability change, negative = cytotoxic in assay [4] is 0.00595%. In assay [8], the caspase-3 activation is 2.62%.
Consider `CN(C)CCCN1c2ccccc2C(C)(C)c2ccccc21`, for which the Potency in assay [18] is over 46 µM; in assay [19], over 9.22 µM. Moreover, the compound was classed as inactive in assay [20].
Turning to `CC[N+](C)(C)Cc1ccccc1Br`, the Potency in [18] was > 46 µM and > 20.6 µM; in [19], > 46 µM and > 20.6 µM. Further, in assay [20], the result was inactive.
With `CC(=O)N[C@@H](CC(=O)O)C(=O)N[C@@H](CCC(=O)O)C(=O)O` (Ac-Asp-Glu-OH), the Potency in [18] is > 20.6 µM and > 46 µM; in assay [19], > 20.6 µM and > 46 µM. Moreover, the compound was called inactive in [20].
Regarding `O=CCCCC=O`, the call in assay [5], in [9], in [10], in assay [13], in assay [16] and in [17] was inactive. Also, in assay [6], the activity change, negative = cytotoxicity was -29.7%. Besides, in assay [8], the Potency is 6.31 µM (active).
With `COC(=O)C1=C(C)NC(C)=C(C(=O)OCCCN2CCC(c3ccccc3)(c3ccccc3)CC2)[C@H]1c1cccc([N+](=O)[O-])c1`, the Potency in [18] and in assay [19] was over 46 µM in each case. For the same compound, the compound was classed as inactive in [20].
On to `CCN(CC)Cc1cc(Nc2ccnc3cc(Cl)ccc23)ccc1O`, for which the Potency in [18] and in assay [19] was over 20.6 µM each time.
On to `CC(C)N=c1cc2n(-c3ccc(Cl)cc3)c3ccccc3nc-2cc1Nc1ccc(Cl)cc1`, for which the Potency in assay [18] and in assay [19] was over 20.6 µM in each case. Besides, the compound was classed as inactive in [20].
Regarding `O=C(O)CCC(=O)C(=O)O`, the Potency was over 46 µM in assay [18] and over 9.22 µM in assay [19]. Further, the activity change, negative = cytotoxicity is 6.48% in [1] and 6.49% in assay [6]. In addition, the compound was classed as inactive in [2], in assay [5], in [20], in assay [7], in [9] and in [10]. The call in [11], in assay [12], in assay [13], in [14], in assay [15] and in assay [16] was inactive. Besides, in [17], the result was inactive. The Potency entry in [3] was “inactive”. The viability change, negative = cytotoxic in assay [4] is 4.65%. Besides, in [8], the caspase-3 activation is 0.778%.
As for `Cc1c(C)c2c(c(C)c1O)CC[C@@](C)(CCC[C@@H](C)CCC[C@@H](C)CCCC(C)C)O2`, the Potency in assay [18] and in [19] was over 20.6 µM throughout. For the same compound, in assay [20], the compound was classed as inactive.
`CCCC(=O)Nc1ncnc2c1ncn2[C@@H]1O[C@@H]2COP(=O)(O)O[C@H]2[C@H]1OC(=O)CCC`: the Potency was > 46 µM and > 20.6 µM in assay [18]; over 46 µM in assay [19].
As for `O=C1CSC2(CCN(CCCN3c4ccccc4Sc4ccc(Cl)cc43)CC2)N1`, the results for the Potency in [18] and in assay [19] were over 46 µM and over 9.22 µM, respectively. In assay [20], the compound was called inactive.
Turning to `CC(Cc1ccc(O)c(O)c1)C(C)Cc1ccc(O)c(O)c1` (stereo unspecified), the Potency in assay [18] is over 20.6 µM.
